Data on 16 compounds can be found in ChEMBL document CHEMBL1961873, “Compounds: GSK PKIS; Assays: Nanosyn kinase panel” (2012).

As usually defined, the inhibition is the change of the read-out against control, counted positive when it falls.

Several values for one entry are separate records, joined by “and”; a condition that tells them apart may be missing. Identical values can stand only once.

The target of assay [1] is Tyrosine-protein kinase SYK (Homo sapiens) (UniProt P43405). To be noted: at 1 µM.
Assay [2] addresses T1, Tyrosine-protein kinase Tec (Homo sapiens) (UniProt P42680).
T1 sequence (whole entry): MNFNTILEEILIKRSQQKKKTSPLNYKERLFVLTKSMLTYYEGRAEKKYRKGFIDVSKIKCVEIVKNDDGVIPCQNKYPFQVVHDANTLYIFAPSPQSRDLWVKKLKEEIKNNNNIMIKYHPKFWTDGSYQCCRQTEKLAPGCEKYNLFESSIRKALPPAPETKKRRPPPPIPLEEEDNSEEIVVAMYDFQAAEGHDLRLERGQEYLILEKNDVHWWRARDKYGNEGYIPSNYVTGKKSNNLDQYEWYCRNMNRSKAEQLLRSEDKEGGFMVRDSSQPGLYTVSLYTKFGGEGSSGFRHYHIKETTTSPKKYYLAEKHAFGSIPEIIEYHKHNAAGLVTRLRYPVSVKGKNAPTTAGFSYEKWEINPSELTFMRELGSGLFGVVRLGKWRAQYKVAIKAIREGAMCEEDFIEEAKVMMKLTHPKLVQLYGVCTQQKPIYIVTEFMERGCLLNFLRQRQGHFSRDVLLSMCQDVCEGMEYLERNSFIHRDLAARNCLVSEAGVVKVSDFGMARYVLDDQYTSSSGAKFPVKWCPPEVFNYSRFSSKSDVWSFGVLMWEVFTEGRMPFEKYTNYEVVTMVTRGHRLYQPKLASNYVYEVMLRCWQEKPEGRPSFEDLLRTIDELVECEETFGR
To be noted: at 0.1 µM.

The target of assay [3] is T1, Tyrosine-protein kinase Tec (Homo sapiens). To be noted: at 1 µM.
Assay [4] has as its target Angiopoietin-1 receptor (Homo sapiens) (UniProt Q02763). The following applies: at 0.1 µM.
For assay [5] the target is unchanged. The following applies: at 1 µM.
Assay [6] has as its target T2, Non-receptor tyrosine-protein kinase TNK1 (Homo sapiens) (UniProt Q13470).
T2 sequence (whole entry): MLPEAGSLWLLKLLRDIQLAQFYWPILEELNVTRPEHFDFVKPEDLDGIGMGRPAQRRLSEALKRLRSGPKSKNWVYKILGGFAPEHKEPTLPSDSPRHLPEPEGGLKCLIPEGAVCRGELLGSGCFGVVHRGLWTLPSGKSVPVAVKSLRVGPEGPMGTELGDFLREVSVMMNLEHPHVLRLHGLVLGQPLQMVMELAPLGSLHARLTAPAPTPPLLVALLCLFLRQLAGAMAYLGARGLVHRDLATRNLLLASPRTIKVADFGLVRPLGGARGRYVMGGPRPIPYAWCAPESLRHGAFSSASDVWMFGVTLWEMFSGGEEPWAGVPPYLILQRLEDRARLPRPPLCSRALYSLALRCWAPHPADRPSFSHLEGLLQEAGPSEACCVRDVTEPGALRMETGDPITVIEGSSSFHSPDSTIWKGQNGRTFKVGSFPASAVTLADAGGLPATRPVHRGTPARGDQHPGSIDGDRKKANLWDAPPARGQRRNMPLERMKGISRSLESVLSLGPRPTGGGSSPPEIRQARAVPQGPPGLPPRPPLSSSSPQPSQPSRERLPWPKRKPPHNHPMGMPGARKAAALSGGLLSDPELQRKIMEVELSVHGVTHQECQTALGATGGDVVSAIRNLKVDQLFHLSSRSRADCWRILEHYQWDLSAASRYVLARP
The following applies: at 0.1 µM.

Assay [7] deals with T2, Non-receptor tyrosine-protein kinase TNK1 (Homo sapiens). To be noted: at 1 µM.
Assay [8] deals with Activated CDC42 kinase 1 (Homo sapiens) (UniProt Q07912). To be noted: at 0.1 µM.
Activated CDC42 kinase 1 (Homo sapiens), sequence (Q07912 whole entry, looked up): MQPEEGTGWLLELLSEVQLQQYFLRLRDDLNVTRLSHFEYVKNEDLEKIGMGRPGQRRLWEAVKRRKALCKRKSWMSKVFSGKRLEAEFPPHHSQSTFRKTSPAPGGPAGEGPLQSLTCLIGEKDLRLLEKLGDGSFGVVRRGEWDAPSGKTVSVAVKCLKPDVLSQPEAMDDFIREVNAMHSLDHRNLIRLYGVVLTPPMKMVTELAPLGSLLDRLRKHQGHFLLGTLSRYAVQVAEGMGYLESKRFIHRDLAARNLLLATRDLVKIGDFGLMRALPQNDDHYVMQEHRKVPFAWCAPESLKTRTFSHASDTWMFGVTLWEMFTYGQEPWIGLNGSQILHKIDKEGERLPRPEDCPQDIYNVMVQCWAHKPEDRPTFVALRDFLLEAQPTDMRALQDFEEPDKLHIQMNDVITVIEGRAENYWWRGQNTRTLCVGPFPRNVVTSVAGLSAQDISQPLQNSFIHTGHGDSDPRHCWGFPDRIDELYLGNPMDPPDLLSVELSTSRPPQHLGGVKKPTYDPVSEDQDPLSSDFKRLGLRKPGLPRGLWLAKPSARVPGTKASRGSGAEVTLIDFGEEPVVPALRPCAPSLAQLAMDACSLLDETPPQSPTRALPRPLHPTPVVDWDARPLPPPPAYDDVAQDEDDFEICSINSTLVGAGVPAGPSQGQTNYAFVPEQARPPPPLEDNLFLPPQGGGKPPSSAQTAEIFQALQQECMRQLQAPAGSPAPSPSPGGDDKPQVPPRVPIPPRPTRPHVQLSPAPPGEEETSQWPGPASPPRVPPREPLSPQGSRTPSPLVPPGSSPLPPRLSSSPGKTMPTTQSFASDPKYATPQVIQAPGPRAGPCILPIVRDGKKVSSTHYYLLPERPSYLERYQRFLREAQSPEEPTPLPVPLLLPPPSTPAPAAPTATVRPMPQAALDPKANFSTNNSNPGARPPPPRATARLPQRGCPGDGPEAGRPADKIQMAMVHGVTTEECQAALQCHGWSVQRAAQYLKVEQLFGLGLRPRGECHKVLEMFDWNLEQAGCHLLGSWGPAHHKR
Assay [9] has the same target. The following applies: at 1 µM.
Assay [10] deals with High affinity nerve growth factor receptor (Homo sapiens) (UniProt P04629). To be noted: at 0.1 µM.
High affinity nerve growth factor receptor (Homo sapiens), sequence (P04629 33-796 limits assumed): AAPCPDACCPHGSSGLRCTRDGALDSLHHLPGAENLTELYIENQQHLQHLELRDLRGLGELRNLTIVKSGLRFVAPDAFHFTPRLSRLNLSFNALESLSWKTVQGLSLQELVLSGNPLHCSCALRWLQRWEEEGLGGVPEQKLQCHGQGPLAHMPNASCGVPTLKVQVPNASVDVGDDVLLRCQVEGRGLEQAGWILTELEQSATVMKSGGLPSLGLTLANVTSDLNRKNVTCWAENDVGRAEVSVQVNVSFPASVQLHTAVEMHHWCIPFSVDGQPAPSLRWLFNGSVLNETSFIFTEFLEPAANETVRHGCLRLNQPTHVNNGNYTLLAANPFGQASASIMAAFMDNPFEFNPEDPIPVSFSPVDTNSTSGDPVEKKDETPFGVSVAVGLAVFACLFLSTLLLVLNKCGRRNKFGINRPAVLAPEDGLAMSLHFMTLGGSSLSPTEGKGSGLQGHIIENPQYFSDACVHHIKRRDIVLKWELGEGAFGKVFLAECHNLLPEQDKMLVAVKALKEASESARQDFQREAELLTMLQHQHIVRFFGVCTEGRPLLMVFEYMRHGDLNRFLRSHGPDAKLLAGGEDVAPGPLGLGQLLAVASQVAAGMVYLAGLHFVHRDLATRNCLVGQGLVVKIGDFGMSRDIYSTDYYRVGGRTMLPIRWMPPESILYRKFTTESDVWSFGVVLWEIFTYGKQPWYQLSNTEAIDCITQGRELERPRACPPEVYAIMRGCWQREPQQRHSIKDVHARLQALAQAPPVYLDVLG

Angiopoietin-1 receptor (Homo sapiens), sequence (Q02763 whole entry): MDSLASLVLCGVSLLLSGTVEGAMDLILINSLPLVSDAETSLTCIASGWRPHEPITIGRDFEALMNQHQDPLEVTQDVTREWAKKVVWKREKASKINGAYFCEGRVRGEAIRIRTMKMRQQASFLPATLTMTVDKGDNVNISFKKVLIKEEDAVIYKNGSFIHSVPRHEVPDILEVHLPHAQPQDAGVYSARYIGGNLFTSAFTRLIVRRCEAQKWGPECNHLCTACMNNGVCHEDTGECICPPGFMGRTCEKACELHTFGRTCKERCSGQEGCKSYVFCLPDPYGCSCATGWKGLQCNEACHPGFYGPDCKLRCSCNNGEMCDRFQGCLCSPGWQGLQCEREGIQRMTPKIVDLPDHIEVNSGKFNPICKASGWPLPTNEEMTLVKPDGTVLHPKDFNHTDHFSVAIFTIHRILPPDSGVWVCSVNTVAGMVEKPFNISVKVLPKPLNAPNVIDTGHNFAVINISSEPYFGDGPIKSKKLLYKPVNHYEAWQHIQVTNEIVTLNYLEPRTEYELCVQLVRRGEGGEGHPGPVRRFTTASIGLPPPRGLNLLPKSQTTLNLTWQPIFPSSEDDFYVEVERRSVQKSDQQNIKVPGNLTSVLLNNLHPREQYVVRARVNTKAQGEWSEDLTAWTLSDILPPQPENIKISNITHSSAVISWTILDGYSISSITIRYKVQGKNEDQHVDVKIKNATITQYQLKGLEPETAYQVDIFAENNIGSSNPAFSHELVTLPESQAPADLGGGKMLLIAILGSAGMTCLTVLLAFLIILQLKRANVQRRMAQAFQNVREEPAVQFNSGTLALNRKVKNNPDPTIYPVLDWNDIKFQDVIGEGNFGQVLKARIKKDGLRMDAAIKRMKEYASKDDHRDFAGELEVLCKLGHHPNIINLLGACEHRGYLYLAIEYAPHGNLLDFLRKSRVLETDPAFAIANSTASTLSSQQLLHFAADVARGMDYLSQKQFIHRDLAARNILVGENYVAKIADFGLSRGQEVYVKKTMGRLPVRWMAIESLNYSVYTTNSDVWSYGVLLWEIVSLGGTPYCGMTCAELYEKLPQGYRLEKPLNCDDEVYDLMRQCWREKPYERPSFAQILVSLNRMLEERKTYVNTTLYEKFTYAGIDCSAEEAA

As for `CN(c1ccc(NC(=O)NCCN2CCOCC2)cc1)c1ccnc(Nc2ccc(CS(C)(=O)=O)cc2)n1`, the inhibition was -6.78% in [1]; 5.49% in [2]; 24.8% in assay [3]; 3.99% in assay [4]; 29.3% in assay [5]; 15.5% in assay [6]. Further, the inhibition in [7] amounted to 63.5%; in assay [8], 1.35%; in assay [9], 8.46%; in assay [10], 1.46%.

Turning to `N#Cc1ccc2c(-c3ccnc(NC4CC4)n3)c(-c3ccc(F)cc3)nn2c1`, the inhibition in assay [1] was -1.91%; in assay [2] it was -0.44%; in assay [3] it was 3.17%; in assay [4], 1.54%; in assay [5], 3.72%; in assay [6] it was -0.18%. For the same compound, the inhibition in [7] was 1.77%; in assay [8] it was 0.77%; in assay [9] it was 1.6%; in [10], -1.05%.

Turning to `CS(=O)(=O)Nc1ccc(-c2cc(-c3ccccc3)cc(C(N)=O)c2N)cc1`, the inhibition was determined as 0.38% in assay [1]; 0.8% in assay [2]; 1.3% in [3]; 0.34% in assay [4]; 0.58% in assay [5]; 1.13% in assay [6]. The inhibition in assay [7] was 5.5%; in assay [8], -0.09%; in [9] it was -0.33%; in assay [10], 3.2%.

On to `CC1(C)CC(n2cnc(-c3ccc(F)cc3)c2-c2ccnc(N)n2)CC(C)(C)N1`, for which the inhibition in assay [1] is 0.92%; in [2], 1.41%; in assay [3] it was -0.41%; in [4], 1.61%; in assay [5], 3.96%; in assay [6] it was -0.43%. The inhibition in assay [7] is -1.61%; in assay [8], -0.24%; in [9], 0.43%; in assay [10], 6.46%.

Turning to `CN1CCN(Cc2ccc(-c3cc4ncnc(Nc5ccc(OCc6cccc(F)c6)c(Cl)c5)c4s3)o2)CC1`, the inhibition in assay [1] was -0.79% and 0.39%; in assay [2] it was 0.53% and 4.75%; in assay [3], 4.67% and 6.65%; in [4], 4.14% and 4.04%; in assay [5], 16.7% and 17.8%; in assay [6], 2.88% and 6.1%. Besides, the inhibition in assay [7] is 18.5% and 23.1%; in assay [8] it was 1.15% and 2.06%; in assay [9], 2.33% and 3.5%; in assay [10], 1.64% and -0.7%.

For `Cn1c(-c2nonc2N)nc2cnccc21`, the inhibition was 0.59% in [1]; 4.08% in assay [2]; 3.99% in assay [3]; 1.46% in assay [4]; 2.07% in assay [5]; 1.08% in [6]. Also, the inhibition in assay [7] came out at 0.76%; in assay [8], 0.75%; in assay [9] it was 0.19%; in assay [10] it was 1.03%.

As for `CN(C)CCNC(=O)Nc1ccc(N(C)c2ccnc(Nc3ccc(CS(C)(=O)=O)cc3)n2)cc1`, the inhibition in assay [1] is -4.22%; in [2], 5.73%; in assay [3], 14.7%; in [4] it was 2.91%; in assay [5], 12.6%; in [6], 12.7%. Further, the inhibition in assay [7] was 47.1%; in assay [8], 1.49%; in [9], 4.15%; in [10], 1.76%.

Regarding `Nc1nccc(-c2c(-c3ccc(F)cc3)ncn2C2CCNCC2)n1`, the inhibition in [1] was -2.74% and 1.45%; in assay [2], -2.4% and 0.94%; in assay [3] it was -2.93% and 2.08%; in assay [4], -0.35% and 2.75%; in assay [5] it was 1.51% and 1.25%; in assay [6], -6.18% and -1.13%. The inhibition in [7] is -2.86% and -0.41%; in assay [8], -1.87% and 0.84%; in assay [9] it was -2.1% and 1.2%; in assay [10], -1.68% and 4.53%.

In the case of `NS(=O)(=O)c1ccc(N/N=C2\C(=O)Nc3ccc(C(=O)NCc4ccncc4)cc32)cc1`, the inhibition in assay [1] was -2.54%; in [2], 3.82%; in [3], 7.13%; in [4] it was -0.94%; in assay [5] it was 1.16%; in assay [6] it was 3.58%. The inhibition in assay [7] was 17.5%; in assay [8] it was 0.57%; in assay [9], 2.58%; in [10], 4.11%.

Regarding `COc1cc(N2CCN(C(C)C)CC2)ccc1Nc1nc(Nc2cccc(F)c2C(=O)O)c2cc[nH]c2n1`, the inhibition in [1] is -7.57%; in [2], 4.02%; in assay [3] it was 5.87%; in assay [4], 2.04%; in assay [5], 5.53%; in assay [6], 8.72%. Also, the inhibition in assay [7] was 53.4%; in assay [8] it was 1.91%; in [9] it was 5.95%; in [10] it was 4.69%.

For the compound `CCN1CCC(C(=O)Nc2n[nH]c3nnc(-c4cccc(F)c4F)cc23)CC1`, the inhibition is 0.2% in [1]; -1.63% in [2]; 0.37% in [3]; 1.84% in [4]; 2.91% in assay [5]; 1.54% in assay [6]. The inhibition in assay [7] was 0.05%; in assay [8], -0.13%; in [9] it was 0.07%; in [10], 1.95%.

In the case of `CN1CCC(n2cnc(-c3ccc(F)cc3)c2-c2ccnc(NCCO)n2)CC1`, the inhibition in [1] is -1.12%; in [2] it was 6.05%; in assay [3] it was 5.09%; in assay [4] it was 1.8%; in assay [5] it was 3.36%; in [6], 4.89%. Besides, the inhibition in assay [7] was 10.8%; in [8], 1.7%; in [9], 2.83%; in assay [10] it was 2.11%.

Turning to `Fc1cccc(COc2ccc(Nc3ncncc3C#Cc3ccccc3)cc2Cl)c1`, the inhibition in assay [1] was -0.97%; in assay [2], 4.69%; in assay [3], 4.11%; in assay [4] it was 1.87%; in [5], 2.11%; in assay [6], 1.37%. The inhibition turned out to be 9.13% in [7], 1.84% in assay [8], 3.24% in [9] and 2.85% in assay [10].

For the compound `CS(=O)(=O)Nc1ccc(-c2ccc3c(NC(=O)C4CC4)n[nH]c3c2)cc1`, the inhibition was -1.82% in [1]; 3.96% in assay [2]; 7.11% in assay [3]; 2.18% in [4]; 10.9% in assay [5]; 2.68% in assay [6]. Besides, the inhibition in assay [7] is 5.17%; in assay [8] it was 1.26%; in assay [9], 3.12%; in [10], 2.98%.

In the case of `CC1=C(C(=O)Nc2ccc3[nH]nc(C)c3c2)C(c2ccc(C(F)(F)F)cc2)CC(=O)N1` (stereo not given), the inhibition is -0.48% in assay [1]; 4.4% in assay [2]; 8.29% in [3]; 1.71% in assay [4]; 6.96% in assay [5]; 6.09% in assay [6]. The inhibition was 31.3% in assay [7], 3.49% in assay [8], 27.4% in [9] and 4.41% in assay [10].

Turning to `COC(=O)Nc1nc2ccc(Oc3ccc(NC(=O)Nc4cc(C(F)(F)F)ccc4F)cc3)cc2s1`, the inhibition is 0.26% in assay [1]; 1.25% in [2]; -0.83% in assay [3]; 50.8% in [4]; 78% in [5]; 11.5% in assay [6]. The inhibition was 27.2% in assay [7], 0.46% in [8], 1.35% in assay [9] and 24.2% in assay [10].
